The record followed here is PubChem BioAssay (NCI).

Holding throughout (assay): NCI-60 one-dose screen, 48 h (100 = growth as untreated, 0 = no growth, -100 = all killed)
One experiment concerns SR leukemia. The note with it: 10 µM unless noted.
The subject of the next experiment is RPMI-8226 leukemia. The note with it: 10 µM.
In the next experiment the test system is OVCAR-8 ovarian. The note with it: 10 µM unless noted.
A further experiment relates to IGROV1 ovarian. The note with it: 10 µM unless noted.
The test system of another experiment is OVCAR-3 ovarian. The settings on record: 10 µM unless noted.
In a further experiment the test system is NCI/ADR-RES ovarian. The note with it: 10 µM unless noted.
Another experiment has as its system T-47D breast. The note with it: 10 µM.
Another experiment has as its system BT-549 breast. The note with it: 10 µM unless noted.
A further experiment has as its system MDA-MB-435 melanoma. The settings on record: 10 µM unless noted.
The next experiment concerns SW-620 colon. The note with it: 10 µM unless noted.
Another experiment relates to MCF7 breast. The settings on record: 10 µM unless noted.
A further experiment deals with HCT-116 colon. The settings on record: 10 µM unless noted.
A further experiment has as its system HCC-2998 colon. The settings on record: 10 µM unless noted.
Another experiment has as its system KM12 colon. The settings on record: 10 µM unless noted.
Another experiment has as its system OVCAR-5 ovarian. The settings on record: 10 µM unless noted.
In a further experiment the test system is OVCAR-4 ovarian. The note with it: 10 µM unless noted.
The subject of a further experiment is HS 578T breast. The settings on record: 10 µM unless noted.
The subject of a further experiment is SK-OV-3 ovarian. The note with it: 10 µM.

The panel holds about 83,000 compounds, 20% with a hit somewhere; the sample as a whole holds those more often.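 A percent growth of 40 corresponds to 60% growth inhibition; 0 means no net growth; -100 means all cells died. Active threshold: below 10.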 Unmarked numbers belong to inactive results. The source made the active and inactive calls.

On to `NS(=O)(=O)c1ccc(C(=O)N/N=C(\CS(=O)(=O)c2ccccc2)c2cc3cc(Br)ccc3o2)cc1`, for which the growth with SR leukemia was 127%; with RPMI-8226 leukemia it was 98.3%; in the experiment with OVCAR-8 ovarian, 75.2%; in the experiment on IGROV1 ovarian it was 92.5%; in the experiment on OVCAR-3 ovarian, 94.5%; in the experiment on NCI/ADR-RES ovarian, 98%. In addition, the growth in the experiment on T-47D breast was 88.1%; with BT-549 breast, 101%; in the experiment with MDA-MB-435 melanoma, 73%; in the experiment on SW-620 colon it was 94.6%; with MCF7 breast, 72.3%; with HCT-116 colon, 90.5%. For the same compound, the growth was 94.2% in the experiment on HCC-2998 colon and 85.6% in the experiment on KM12 colon.

As to `CCN1CCN(c2ccc(Nc3ncc4ccc5ncn(C(C)C)c5c4n3)nc2)CC1`, the growth is 3.9% (active) with SR leukemia; 13.6% in the experiment with OVCAR-8 ovarian; 4.92% (active) with OVCAR-5 ovarian; 5.12% (active) in the experiment on OVCAR-4 ovarian; -4.82% (active) in the experiment on IGROV1 ovarian; -28.2% (active) with OVCAR-3 ovarian. For the same compound, the growth in the experiment on HS 578T breast was -20.8% (active); with NCI/ADR-RES ovarian, 2.06% (active); in the experiment with BT-549 breast, -24.7% (active); in the experiment on MDA-MB-435 melanoma, 0.992% (active); with SW-620 colon, -7.47% (active); with MCF7 breast, -1.88% (active). For the same compound, the growth is 8.77% (active) in the experiment on HCT-116 colon, -4.57% (active) with HCC-2998 colon and -16.9% (active) in the experiment with KM12 colon.

For the compound `CC1SC(c2ccc(Cl)cc2)N(CCc2cccs2)C1=O` (centres undefined), the growth was -10.3% (active) in the experiment on RPMI-8226 leukemia; 4.04% (active) in the experiment on OVCAR-8 ovarian; 8.29% (active) in the experiment on OVCAR-5 ovarian; 8.71% (active) in the experiment on OVCAR-4 ovarian; 5.5% (active) in the experiment with SK-OV-3 ovarian; 4.04% (active) with IGROV1 ovarian. Also, the growth is -30.3% (active) in the experiment with OVCAR-3 ovarian; -16% (active) with HS 578T breast; 9.51% (active) in the experiment with T-47D breast; -39.3% (active) in the experiment with BT-549 breast; -37.4% (active) with MDA-MB-435 melanoma; 12.4% in the experiment with SW-620 colon. For the same compound, the growth in the experiment on MCF7 breast is 2.74% (active); in the experiment with HCT-116 colon, -5.82% (active); with HCC-2998 colon it was -1.78% (active); with KM12 colon, -12% (active).

In the case of `COC(=O)C1C2CC3c4[nH]c5cc(OC)ccc5c4CCN3CC2CC(OC2CCCCO2)C1OC` (centres undefined), the growth with RPMI-8226 leukemia is 87.5%; with OVCAR-8 ovarian, 96.2%; with OVCAR-5 ovarian it was 105%; in the experiment on OVCAR-4 ovarian, 93.6%; in the experiment on SK-OV-3 ovarian it was 101%; in the experiment with IGROV1 ovarian it was 114%. The growth is 107% in the experiment on OVCAR-3 ovarian; 96.2% in the experiment with HS 578T breast; 95.4% in the experiment with NCI/ADR-RES ovarian; 108% in the experiment with T-47D breast; 97.2% in the experiment on BT-549 breast; 101% in the experiment on MDA-MB-435 melanoma. The growth with SW-620 colon was 100%; in the experiment with MCF7 breast, 95.8%; in the experiment on HCT-116 colon, 103%; in the experiment on KM12 colon, 105%.

As for `CNc1ccc(Br)cc1-c1n[nH]c(=O)[nH]c1=O`, the growth is 104% with RPMI-8226 leukemia; 100% with OVCAR-8 ovarian; 98.3% in the experiment on OVCAR-5 ovarian; 90.9% in the experiment on OVCAR-4 ovarian; 102% in the experiment with SK-OV-3 ovarian; 106% in the experiment on IGROV1 ovarian. Moreover, the growth with OVCAR-3 ovarian was 116%; in the experiment with HS 578T breast, 84.1%; in the experiment on NCI/ADR-RES ovarian it was 105%; with T-47D breast it was 109%; in the experiment on BT-549 breast it was 99.9%; in the experiment on MDA-MB-435 melanoma, 98.8%. Besides, the growth is 92.9% in the experiment on SW-620 colon; 90.2% in the experiment on MCF7 breast; 98.2% in the experiment on HCT-116 colon; 107% in the experiment with HCC-2998 colon; 111% with KM12 colon.

For `CCN(CC)c1ccc(/C=C(\C#N)c2cc3ccccc3[nH]2)cc1`, the growth in the experiment with SR leukemia was 24.6%; with OVCAR-8 ovarian it was 63.4%; in the experiment with OVCAR-5 ovarian it was 72.4%; with OVCAR-4 ovarian it was 68.2%; with IGROV1 ovarian it was 65.1%; in the experiment on OVCAR-3 ovarian, 20.9%. Further, the growth was 35.4% in the experiment on NCI/ADR-RES ovarian; 1.8% (active) in the experiment on MDA-MB-435 melanoma; 23.3% in the experiment with SW-620 colon; 23.7% in the experiment with MCF7 breast; 31.5% in the experiment with HCT-116 colon; 77.8% in the experiment with HCC-2998 colon. Besides, the growth in the experiment on KM12 colon is 21.7%.

Take `NC1=NC(c2ccccc2OS(=O)(=O)c2ccc(Br)cc2)n2c(nc3ccccc32)N1` (centres undefined): the growth in the experiment on RPMI-8226 leukemia is 69.8%; in the experiment on OVCAR-8 ovarian, 88.3%; in the experiment with OVCAR-5 ovarian, 99%; in the experiment on OVCAR-4 ovarian, 110%; with SK-OV-3 ovarian, 105%; with IGROV1 ovarian, 81.8%. Also, the growth is 94.6% with OVCAR-3 ovarian; 101% in the experiment with HS 578T breast; 81.2% with T-47D breast; 73.1% in the experiment with MDA-MB-435 melanoma; 96% in the experiment with SW-620 colon; 77.3% in the experiment on MCF7 breast. Besides, the growth in the experiment on KM12 colon is 100%.

For the compound `Cc1c(C(=O)Nc2nc(-c3ccccc3)cs2)nnn1-c1cccc2ccccc12`, the growth with SR leukemia is 29.2% [50 µM]; in the experiment on OVCAR-8 ovarian, 50.9% [50 µM]; with OVCAR-4 ovarian it was 23.7% [50 µM]; with IGROV1 ovarian it was 69.9% [50 µM]; in the experiment on OVCAR-3 ovarian, 71.8% [50 µM]; with HS 578T breast, 79.5% [50 µM]. Further, the growth in the experiment on NCI/ADR-RES ovarian is 65.1% [50 µM]; with BT-549 breast, 56.7% [50 µM]; in the experiment on MDA-MB-435 melanoma, 47.2% [50 µM]; with SW-620 colon, 71.6% [50 µM]; in the experiment on MCF7 breast, 38.7% [50 µM]; with HCT-116 colon it was 30% [50 µM]. Also, the growth in the experiment with HCC-2998 colon is 87.7% [50 µM]; in the experiment on KM12 colon it was 65% [50 µM].

Consider `CC(C)(C)[Si](C)(C)OC1[C@@H](CNC(=O)NC(=O)CCl)O[C@@H](n2cnc3c(N)ncnc32)[C@H]1O[Si](C)(C)C(C)(C)C` (some centres undefined), for which the growth is -43% (active) in the experiment with RPMI-8226 leukemia; -47.7% (active) with OVCAR-8 ovarian; -37.5% (active) in the experiment with OVCAR-5 ovarian; -54.7% (active) with OVCAR-4 ovarian; 92% with SK-OV-3 ovarian; -61.8% (active) in the experiment with IGROV1 ovarian. Besides, the growth was -91.5% (active) in the experiment with OVCAR-3 ovarian; -16.9% (active) with HS 578T breast; -30.4% (active) in the experiment with NCI/ADR-RES ovarian; -70.6% (active) in the experiment on BT-549 breast; -90% (active) with MDA-MB-435 melanoma; -82% (active) in the experiment with SW-620 colon. Moreover, the growth in the experiment on MCF7 breast is -75.5% (active); in the experiment on HCT-116 colon, -87.7% (active); with HCC-2998 colon, -69.5% (active).

Consider `COc1ccc(-n2ncc3c4nc(OC)c(S(=O)(=O)c5ccccc5)cc4ccc32)cc1`, for which the growth in the experiment with RPMI-8226 leukemia is 95%; in the experiment with OVCAR-8 ovarian, 52.7%; in the experiment on OVCAR-5 ovarian, 91.3%; in the experiment with OVCAR-4 ovarian it was 45.5%; in the experiment on SK-OV-3 ovarian, 55.8%; in the experiment with IGROV1 ovarian, 92%. For the same compound, the growth was 77.2% with OVCAR-3 ovarian; 43.5% in the experiment with HS 578T breast; 73.4% in the experiment on NCI/ADR-RES ovarian; 53.1% with BT-549 breast; 83.3% with MDA-MB-435 melanoma; 90% in the experiment with SW-620 colon. Also, the growth was 87.9% in the experiment on MCF7 breast, 59.7% with HCT-116 colon, 96.7% in the experiment with HCC-2998 colon and 90.2% with KM12 colon.
